This note sets out measurements from PubChem BioAssay AID624305 (National Center for Advancing Translational Sciences (NCATS), 2012).

Results filed as inconclusive are left out. Activity calls are given as the source filed them. Calls come from the whole dose curve; as a rule, active = well fitted activation curve with a large enough effect; inconclusive = small, poorly fitted or top-dose-only effect; inactive = no such curve, though single readings can be large or run the other way.
Potency is the fitted concentration of half-maximal effect.

The test is described as follows: qHTS assay for re-activators of p53 using a Luc reporter: Hit Validation. Note: nearly all actives have a fitted effect of over 75% in size. The conditions noted are these: p53-responsive luciferase reporter cells, luminescence, H1299 line expressing heat-sensitive Ala138Val p53; series mostly up to 46.1 µM. The gist of the method: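 H1299 (p53-null) cells stably carrying p53-A138V and a BP100-luciferase reporter, 1000 cells/well, treated 24 h at 37 deg C. Compounds at several concentrations, 1:5 dilution; nocodazole control; luminescence read after 10 min with detection reagent.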
Regarding `Clc1ccccc1Nc1nc2ccccc2o1`, the Potency was 5.17 µM (active).
Take `Cc1ccsc1C(=O)Nc1ccc2c(c1)OCCO2`: the Potency was 0.326 µM (active).
In the case of `Cc1noc(C)c1C(=O)OCC(=O)N1CCc2ccccc21`, the Potency entry was “inactive”.
The figure for `Cc1ccc(OC(=O)c2cccc(S(=O)(=O)N3CCCC3)c2)c(-n2nc3ccccc3n2)c1` is 3.66 µM (active).
On to `Cc1cccc(N/C=C/C(=O)c2cccs2)c1C`, for which the Potency is 0.0651 µM (active).
With `COc1ccc(-c2cc(C(F)(F)F)nc(-n3ccnc3C)n2)cc1`, the Potency result was “inactive”.
As to `Cc1ccc(C)n1-c1sc2c(c1C(=O)O)CCCC2`, the Potency entry was “inactive”.
For the molecule `Cc1ccc2oc(-c3ccc(C)c(NC(=S)NC(=O)c4cccs4)c3)nc2c1`, the Potency is 4.61 µM (active).
As to `CC(=O)c1ccc(Nc2ncnc3c2oc2ccccc23)cc1`, the Potency is 1.64 µM (active).
For `N#CC1=C(N)N2C(=C(C#N)C13CCCCC3)SC1CCCCC12O` (stereo not drawn), the Potency entry was “inactive”.
For the molecule `O=C(NC(=S)Nc1ccccc1Br)C1CCCCC1`, the Potency is 20.6 µM (active).
For `O=C(NCCC1=CCCCC1)c1ccc([N+](=O)[O-])cc1`, the Potency was 2.59 µM (active).
`Cc1ccc2nc(C(F)(F)F)c(C#N)c(N)c2c1`: the Potency result is “inactive”.
The figure for `Cn1cc(Cl)c(C(=O)Nc2nc3ccccc3s2)n1` is 0.231 µM (active); for `COc1ccc2[nH]c(=O)c3c(c2c1)OC(C)(C)C=C3` it is “inactive”.
In the case of `CCN1CCN(CC(=O)Nc2nc3ccc(C)cc3s2)CC1`, the Potency result was “inactive”.
The entry for `CCC(Sc1nc2ccccc2c(=O)n1CCN1CCOCC1)C(=O)NCc1cccnc1` (stereo not drawn) is “inactive”; for `O=C(NC12CC3CC(CC(C3)C1)C2)c1ccc(-c2cccc(Cl)c2)o1` it is 23.1 µM (active).
In the case of `C/C(CC(C)C)=N\NC(=O)Nc1ccccc1`, the Potency result was “inactive”.
Consider `Clc1ccc(Nc2nc(-c3cccs3)cs2)nc1`, for which the Potency is 4.11 µM (active).
As for `O=C(O)C1C2C=CC(C2)C1C(=O)Nc1ccccc1Br` (stereo not drawn), the Potency entry is “inactive”.
In the case of `CCOc1ccc(OCc2cccc(C(=O)N3CCCC3)c2)cc1` it was 0.517 µM (active); in that of `Clc1ccc(OCc2nc(-c3ccccn3)no2)c(Br)c1`, 1.03 µM (active); in that of `C/C(=N\NC(=O)c1cccc(Br)c1)c1ccccn1`, 9.2 µM (active).
Consider `Cc1cc2[nH]c3ccccc3c2c(C)n1`, for which the Potency entry is “inactive”.
As for `O=C(CSc1nc2ccccc2c(=O)[nH]1)c1ccc(O)c(O)c1`, the Potency entry was “inactive”.
Turning to `Cc1ccc(Nc2nc(N)nc(CSc3nccn3C)n2)cc1`, the Potency was 2.31 µM (active).
Turning to `O=C(N/N=C/c1sc(=O)[nH]c1-[n+]1ccc2ccccc2c1)c1ccccc1[O-]`, the Potency result is “inactive”.
Take `Fc1cccc2sc(Nc3nnc(-c4ccco4)o3)nc12`: the Potency was 11.6 µM (active).
Turning to `Cc1ccc2nc(-c3ccc(NC(=O)COC(=O)c4cncc(Br)c4)cc3)sc2c1`, the Potency is 0.146 µM (active).
In the case of `Cc1ccc(OCCCNCCO)c(Br)c1` it was “inactive”.
Turning to `CCc1cc2c(=O)c(-c3ccc4c(c3)OCCO4)coc2cc1OS(C)(=O)=O`, the Potency is 4.61 µM (active).
Consider `C#CCn1c(=NC(=O)c2cccs2)sc2cccc(OCC)c21`, for which the Potency entry was “inactive”.
For the molecule `Cn1c(-c2ncc(F)cc2F)cc2onc(-c3c(F)cccc3Cl)c2c1=O`, the Potency was 2.59 µM (active).
Regarding `CCOc1ccc(NC(=O)/C=C/c2ccccc2)c([N+](=O)[O-])c1`, the Potency is 5.17 µM (active).
With `Cc1cc([N+](=O)[O-])ccc1NC(=O)/C=C/c1cccs1`, the Potency result was “inactive”.
In the case of `CC(=O)c1cccc(NC(=O)c2sc(Cl)nc2C)c1` it was “inactive”.
As to `Cc1ccc(C(=O)NC2CC2)cc1S(=O)(=O)N1CCOCC1`, the Potency result was “inactive”.
